According to PubChem BioAssay (NCI):
The panel holds about 83,000 compounds, 20% with a hit somewhere; the sample as a whole holds those more often.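 Each cell line was grown in a 96-well plate and treated with one concentration of compound for 48 hours. Values below 10 were considered active.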 Activity calls are given as the source filed them.

Columns and labels:
Assay in all cases: NCI-60 one-dose screen, 48 h (100 = growth as untreated, 0 = no growth, -100 = all killed)
Conditions in all cases: 10 µM unless noted
NCI-H23 lung = system: NCI-H23 lung
NCI-H226 lung = system: NCI-H226 lung
NCI-H322M lung = system: NCI-H322M lung
HOP-62 NSCLC = system: HOP-62 NSCLC
NCI-H460 lung = system: NCI-H460 lung
NCI-H522 lung = system: NCI-H522 lung
A549/ATCC NSCLC = system: A549/ATCC NSCLC
786-0 renal = system: 786-0 renal
COLO 205 colon = system: COLO 205 colon
DU-145 prostate = system: DU-145 prostate
K-562 leukemia = system: K-562 leukemia
MALME-3M melanoma = system: MALME-3M melanoma
MDA-MB-231 breast = system: MDA-MB-231 breast
RXF 393 renal = system: RXF 393 renal
SF-268 CNS = system: SF-268 CNS
SF-295 CNS = system: SF-295 CNS
SF-539 CNS = system: SF-539 CNS
UACC-257 melanoma = system: UACC-257 melanoma
M14 melanoma = system: M14 melanoma

Measured: growth

CC1OC(n2c3ccccc3c3c4c(c5c6ccccc6[nH]c5c32)C(=O)N(CCN2CCOCC2)C4=O)CC(O)C1O (configuration not stated)
active: HOP-62 NSCLC -5.89% | NCI-H460 lung 3.35% | 786-0 renal 6.66% | SF-295 CNS 6.46% | SF-539 CNS 8.58% | M14 melanoma 6.29%
inactive: NCI-H23 lung 16.3% | NCI-H226 lung 17% | NCI-H322M lung 59.1% | NCI-H522 lung 10.6% | A549/ATCC NSCLC 12.2% | COLO 205 colon 20% | DU-145 prostate 18.1% | K-562 leukemia 18.4% | MALME-3M melanoma 49.1% | MDA-MB-231 breast 74.5% | RXF 393 renal 33.4% | SF-268 CNS 29.8% | UACC-257 melanoma 31.8%

CC(=O)c1ccc(Br)c([N+](=O)[O-])c1
inactive: NCI-H23 lung 106% | NCI-H226 lung 112% | NCI-H322M lung 107% | HOP-62 NSCLC 109% | NCI-H460 lung 109% | NCI-H522 lung 27.6% | A549/ATCC NSCLC 100% | 786-0 renal 95.4% | COLO 205 colon 127% | DU-145 prostate 113% | K-562 leukemia 89.7% | MALME-3M melanoma 98.6% | MDA-MB-231 breast 117% | RXF 393 renal 113% | SF-268 CNS 117% | SF-295 CNS 96.9% | SF-539 CNS 107% | UACC-257 melanoma 111% | M14 melanoma 97.2%

CC1(C)OC2OC3C(CN)OC(c4ccccc4)OC3C2O1 (configuration not stated)
inactive: NCI-H23 lung 99.5% | NCI-H226 lung 107% | NCI-H322M lung 125% | HOP-62 NSCLC 93.9% | NCI-H460 lung 124% | NCI-H522 lung 99% | A549/ATCC NSCLC 107% | 786-0 renal 104% | COLO 205 colon 103% | DU-145 prostate 108% | K-562 leukemia 104% | MALME-3M melanoma 120% | MDA-MB-231 breast 101% | RXF 393 renal 122% | SF-268 CNS 93.2% | SF-295 CNS 123% | SF-539 CNS 106% | UACC-257 melanoma 105% | M14 melanoma 120%

COc1ccc(-c2nc3c(c(-c4ccc(Cl)cc4)nn3-c3ccccc3)c(-c3ccc(O)cc3)c2C#N)cc1
active: 786-0 renal 9.2% | RXF 393 renal -12.7% | SF-295 CNS -6.26%
inactive: NCI-H23 lung 52.8% | NCI-H226 lung 70.6% | NCI-H322M lung 75.5% | HOP-62 NSCLC 57.5% | NCI-H460 lung 14.1% | NCI-H522 lung 58.3% | A549/ATCC NSCLC 41.2% | COLO 205 colon 57.8% | DU-145 prostate 51.6% | K-562 leukemia 10.8% | MALME-3M melanoma 62.6% | MDA-MB-231 breast 65.6% | SF-268 CNS 46.1% | SF-539 CNS 27.6% | UACC-257 melanoma 65.4% | M14 melanoma 45.9%

O=C1C=CN2C(=O)CC=CC2[C@@H]1O (some centres not stated)
inactive: NCI-H23 lung 103% | NCI-H226 lung 113% | NCI-H322M lung 116% | HOP-62 NSCLC 112% | NCI-H460 lung 121% | NCI-H522 lung 113% | A549/ATCC NSCLC 108% | 786-0 renal 110% | COLO 205 colon 123% | DU-145 prostate 118% | K-562 leukemia 109% | MALME-3M melanoma 133% | MDA-MB-231 breast 122% | RXF 393 renal 118% | SF-268 CNS 111% | SF-295 CNS 116% | SF-539 CNS 104% | UACC-257 melanoma 108% | M14 melanoma 104%

CCCCn1cnc2c(SCc3ccc([N+](=O)[O-])cc3)nc(N)nc21
inactive: NCI-H23 lung 96.5% | NCI-H226 lung 85.6% | NCI-H322M lung 112% | HOP-62 NSCLC 95.2% | NCI-H460 lung 108% | NCI-H522 lung 73.9% | A549/ATCC NSCLC 90.6% | 786-0 renal 79.5% | COLO 205 colon 105% | DU-145 prostate 123% | K-562 leukemia 59.8% | MALME-3M melanoma 130% | MDA-MB-231 breast 82.3% | RXF 393 renal 106% | SF-268 CNS 84.4% | SF-295 CNS 122% | SF-539 CNS 94.7% | UACC-257 melanoma 97.5% | M14 melanoma 106%

COc1cc(/C=N/NC(=O)Cn2c(-c3ccc(C)o3)nc3ccccc32)ccc1OCc1ccccc1
inactive: NCI-H23 lung 91.1% | NCI-H226 lung 84.4% | NCI-H322M lung 85.7% | HOP-62 NSCLC 89.8% | NCI-H460 lung 91.5% | NCI-H522 lung 73.6% | A549/ATCC NSCLC 72.9% | 786-0 renal 99% | COLO 205 colon 102% | DU-145 prostate 105% | K-562 leukemia 65.5% | MALME-3M melanoma 115% | MDA-MB-231 breast 78.7% | RXF 393 renal 85.6% | SF-268 CNS 76.1% | SF-295 CNS 91.7% | SF-539 CNS 103% | UACC-257 melanoma 89.5% | M14 melanoma 85.2%

CCCCCCCCCCCCCC1=NC(C)(C)CN1C(C)C
active: NCI-H23 lung -4.87% | NCI-H226 lung 2.64% | HOP-62 NSCLC -79.7% | NCI-H460 lung -52.2% | NCI-H522 lung -61.7% | A549/ATCC NSCLC -50.2% | 786-0 renal -86.2% | COLO 205 colon -62.9% | DU-145 prostate 9.58% | K-562 leukemia -49.5% | MALME-3M melanoma -48.9% | MDA-MB-231 breast -56.7% | RXF 393 renal -65.9% | SF-268 CNS -53.5% | SF-295 CNS -52.8% | SF-539 CNS -79.2% | UACC-257 melanoma -57.5% | M14 melanoma -74.8%
inactive: NCI-H322M lung 55.3%
